# Measured values from PubChem BioAssay (EPA / NIEHS).
# Records with an inconclusive call do not appear. Active and inactive are the calls of the source. The calls were made as follows, unless noted: active = hit-call score of the fitted dose curve at least 0.9, where 1 is the maximum; inconclusive = response in the unintended direction; inactive = score below 0.9.
# Legend:
# [1] = target: Nuclear receptor subfamily 1 group I member 2 (Homo sapiens) (UniProt O75469); assay: NVS_NR_hPXR: NovaScreen (NVS) Nuclear Receptor Binding Assay for human Pregnane X Receptor (PXR) (AID 2283365);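 also: a drop in FRET signal versus DMSO baseline means the compound binds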
# Outline: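 Human PXR protein, cell-free; compound added, incubated 2 h, TR-FRET read. Signal decrease vs DMSO = binding. Screened 25 uM duplicate, actives re-run as dilution series.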
# [2] = target: Estrogen receptor beta (Homo sapiens) (UniProt Q92731); assay: OT_ER_ERbERb_1440: Odyssey Thera (OT) 24-hour HEK293T Protein-Complementation Assay for Estrogen Receptor-beta/-beta Homodimer (AID 2283380);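 also: fluorescence gain from ER beta LBD homodimer complementation read by laser scanning cytometry; scored as signal increase over DMSO baseline for both agonists and antagonists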
# Outline: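 HEK293T cells stably expressing human ER-beta LBD (aa 310-547) PCA homodimer pair, dosed 24 h; formaldehyde-fixed, Draq5-stained. Readout: increase in nuclear (agonist) or nuclear plus cytoplasmic (antagonist) fluorescence intensity versus DMSO, gain-of-signal fitting.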
# [3] = target: Estrogen receptor (Homo sapiens) (UniProt P03372); assay: OT_ERa_GFPERaERE_0480: Odyssey Thera (OT) 8-hour HeLa Transcription Induction Assay for Estrogen Receptor (AID 2283381; active = hit-call score of the fitted dose curve at least 0.9, where 1 is the maximum; inactive = score below 0.9)
# Outline: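 Fluorescent reporter signal, imaged by microscopy and scored with image-analysis algorithms, was taken 8 h after chemical dosing of HeLa cells; activity was fitted upward relative to DMSO.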
# [4] = target: Estrogen receptor (Homo sapiens) (UniProt P03372); assay: OT_ERa_GFPERaERE_0120: Odyssey Thera (OT) 2-hour HeLa Transcription Induction Assay for Estrogen Receptor (AID 2283382)
# Outline: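 HeLa, 384-well, 2 h chemical exposure; GFP reporter induction (ERE), fluorescence microscopy; high content image analysis; positive fitting direction vs DMSO.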
# [5] = target: Bile acid receptor (Homo sapiens) (UniProt Q96RI1); assay: OT_FXR_FXRSRC1_0480: Odyssey Thera (OT) 8-hour HEK293T Protein-Complementation Assay for Farnesoid X receptor/SRC-1 Co-activator (AID 2283383)
# Outline: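 Human kidney HEK293T cells carried FXR/SRC-1 fragment-complementation constructs. Compounds were added and incubated 8 h. Reporter reassembly upon receptor–co-activator interaction was then quantified by fluorescence, with curves fitted in the positive direction relative to DMSO.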
# [6] = target: Peroxisome proliferator-activated receptor gamma (Homo sapiens) (UniProt P37231); assay: OT_PPARg_PPARgSRC1_1440: Odyssey Thera (OT) 24-hour Protein-Complementation Assay for Peroxisome Proliferator-activated Receptor Gamma/ SRC-1 Co-activator (AID 2283388);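 also: nuclear to cytoplasmic ratio of reconstituted Venus YFP fluorescence in fixed imaged cells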
# Outline: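 Protein-fragment complementation between PPARg and coactivator SRC-1 was measured by fluorescence imaging in transiently transfected HEK293T cells after 24 h treatment. Signal was quantified as N/C ratio in the 488 nm channel, with DMSO as negative control.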
# [7] = target: Peroxisome proliferator-activated receptor gamma (Homo sapiens) (UniProt P37231); assay: NVS_NR_hPPARg: NovaScreen (NVS) Nuclear Receptor Binding Assay for human Peroxisome Proliferator-activated Receptor gamma (PPARg) (AID 2283370)
# Outline: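 Chemicals were tested first in duplicate at 25 uM, then in concentration series if active. Binding to cell-free PPARg protein was measured by fluorescence polarization after 2 h, with loss of signal scored against DMSO.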
# [8] = target: Retinoic acid receptor RXR-alpha (Homo sapiens) (UniProt P19793); assay: OT_NURR1_NURR1RXRa_1440: Odyssey Thera (OT) 24-hour HEK293T Protein Complementation Assay for Nurr1/retinoid X receptor (RXR) (AID 2283386)
# Outline: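 Interaction of Nurr1 with RXRα brings fused reporter fragments together in human HEK293T cells, restoring a functional reporter. Fluorescence intensity is measured 24 h after chemical treatment, and values are analysed in the positive direction against DMSO.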
# [9] = target: Peroxisome proliferator-activated receptor gamma (Homo sapiens) (UniProt P37231); assay: OT_PPARg_PPARgSRC1_0480: Odyssey Thera (OT) 8-hour Protein-Complementation Assay for Peroxisome Proliferator-activated Receptor Gamma / SRC-1 Co-activator (AID 2283387);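 also: nuclear to cytoplasmic split Venus YFP fluorescence ratio reporting PPARg SRC-1 interaction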
# Outline: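 Read-out: 488 nm N/C fluorescence ratio from complemented Venus YFP fragments, ≥350 cells per image, gain-of-signal fitted against DMSO baseline. Fusions of PPARg/SRC-1 with IFP1/IFP2 expressed transiently in HEK293T; compounds applied 8 h.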
# [10] = target: guinea pig Sigma Receptor, Non-selective Binding, SIGMAR1 (gene 100135589) (UniProt Q60492); assay: NVS_OR_gSIGMA_NonSelective: NovaScreen (NVS) Nuclear Receptor Binding Assay for guinea pig Sigma Receptor, Non-selective Binding (AID 2283367)
# Outline: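 Guinea pig brain membranes, cell-free radioligand binding; read 1 h after dosing by filter-based scintillation counting. Loss of signal vs DMSO baseline taken as displacement. Primary screen single concentration 25 uM in duplicate; actives retested in concentration series.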
# [11] = test system: guinea pig Dopamine Transporter (DAT), gene 100714898; assay: NVS_TR_gDAT: NovaScreen (NVS) Transporter Assay for guinea pig Dopamine Transporter (DAT) (AID 2283369);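 also: active compounds lower bound radioligand signal relative to DMSO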
# Outline: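 Scintillation counts of filter-retained radioligand report binding to guinea pig striatal membranes after 2 h. Activity scored as signal loss relative to DMSO, first at 25 uM in duplicate, then in concentration series to 50 uM.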
# [12] = target: human Dopamine Transporter (DAT), SLC6A3 (gene 6531) (UniProt Q01959); assay: NVS_TR_hDAT: NovaScreen (NVS) Transporter Assay for human Dopamine Transporter (DAT) (AID 2283374);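 also: activity means loss of bound radioligand signal relative to DMSO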
# Outline: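 Cell-free radioligand binding to extracted human DAT protein, read 1 h after dosing by filter-based scintillation counting. Loss of specific binding scored against DMSO baseline; primary screen in duplicate at 25 uM, actives then run in concentration series.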
# [13] = target: rat Serotonin Transporter (SERT), Slc6a4 (gene 25553) (UniProt P31652); assay: NVS_TR_rSERT: NovaScreen (NVS) Transporter Assay for rat Serotonin Transporter (SERT) (AID 2283375)
# Outline: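 Filtration-based radiodetection quantified loss of specific radioligand binding in rat forebrain membranes after 1 hour of chemical exposure, relative to DMSO. Chemicals were first tested in duplicate at 25 uM.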
# [14] = target: human Norepinephrine Transporter (NET), SLC6A2 (gene 6530) (UniProt P23975); assay: NVS_TR_hNET: NovaScreen (NVS) Transporter Assay for human Norepinephrine Transporter (NET) (AID 2283377);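 also: cell-free membrane protein extracted from CHO cells expressing human NET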
# Outline: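 Radioligand binding to human NET in cell-free CHO-derived protein preparations, read by filter-based scintillation counting 1 hour after dosing. Loss of signal versus DMSO baseline indicated displacement; primary screening in duplicate at 25 uM, actives then titrated.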
# [15] = CEETOX_H295R_11DCORT: CeeTox H295R High-throughput Steroidogenesis Assay for 11-Deoxycortisol (11DCORT) (AID 2283432; active = hit-call score of the fitted dose curve at least 0.9, where 1 is the maximum; inactive = score below 0.9;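 as to AC50: 11-deoxycortisol secreted into the medium measured by LC-MS/MS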); settings: actives raise or lower the signal
# Outline: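 H295R cells; 10 uM forskolin prestim 48 h; compound in 0.1% DMSO 48 h; media extracted with MTBE; 11-deoxycortisol by LC-MS/MS, 7-point standard curve; gain/loss vs DMSO baseline; viability by MTT in same wells.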
# [16] = CEETOX_H295R_OHPREG: CeeTox H295R High-throughput Steroidogenesis Assay for OH-Pregnenolone (OHPREG) (AID 2283434; active = hit-call score of the fitted dose curve at least 0.9, where 1 is the maximum; inactive = score below 0.9); settings: actives raise or lower the signal
# Outline: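 Human adrenal H295R cells were prestimulated 48 h with 10 uM forskolin, then exposed 48 h to chemical in 0.1% DMSO. Medium 17alpha-hydroxypregnenolone was quantified by HPLC-MS/MS after MTBE extraction; bidirectional fitting versus DMSO baseline.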
# [17] = CEETOX_H295R_OHPROG: CeeTox H295R High-throughput Steroidogenesis Assay for OH-Progesterone (OHPROG) (AID 2283435; active = hit-call score of the fitted dose curve at least 0.9, where 1 is the maximum; inactive = score below 0.9;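 as to AC50: 17alpha-hydroxyprogesterone secreted into medium measured by HPLC-MS/MS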); settings: actives raise or lower the signal
# Outline: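 H295R, 10 uM forskolin prestim 48 h; cmpd in 0.1% DMSO 48 h; medium MTBE-extracted, HPLC-MS/MS for OH-progesterone; 7-pt std curve; bidirectional fit vs DMSO; MTT viability, chemicals diluted until viability >/=70%.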
# [18] = target: mouse Estrogen Receptor alpha (Era), Esr1 (gene 13982) (UniProt P19785); assay: NVS_NR_mERa: NovaScreen (NVS) Nuclear Receptor Binding Assay for mouse Estrogen Receptor alpha (Era) (AID 2283378);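 also: hit means loss of bound radioligand signal relative to DMSO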
# Outline: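 Extracted mouse Era incubated with tritiated or iodinated radioligand plus test chemical, 18 h. Bound fraction separated on filters, counted by scintillation. DMSO = negative control/baseline; duplicate single-point at 25 uM, then concentration-response follow-up.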
# Estrogen receptor (Homo sapiens), sequence (P03372 whole entry, looked up): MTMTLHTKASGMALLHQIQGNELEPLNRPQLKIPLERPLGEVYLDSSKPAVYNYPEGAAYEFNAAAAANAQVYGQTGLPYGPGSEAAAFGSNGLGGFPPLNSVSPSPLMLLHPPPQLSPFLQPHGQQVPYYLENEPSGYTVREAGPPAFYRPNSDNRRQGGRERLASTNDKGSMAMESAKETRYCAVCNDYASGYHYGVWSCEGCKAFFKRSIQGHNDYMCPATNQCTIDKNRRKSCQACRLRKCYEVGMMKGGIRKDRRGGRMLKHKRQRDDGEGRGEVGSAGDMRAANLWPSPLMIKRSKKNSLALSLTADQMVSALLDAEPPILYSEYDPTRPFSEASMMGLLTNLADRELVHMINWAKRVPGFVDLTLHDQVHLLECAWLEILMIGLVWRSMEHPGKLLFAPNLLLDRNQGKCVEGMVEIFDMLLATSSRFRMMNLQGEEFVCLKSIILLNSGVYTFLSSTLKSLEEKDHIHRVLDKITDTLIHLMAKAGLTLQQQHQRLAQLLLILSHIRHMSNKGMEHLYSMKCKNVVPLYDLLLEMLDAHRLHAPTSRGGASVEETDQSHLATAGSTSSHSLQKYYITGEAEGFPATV
# Peroxisome proliferator-activated receptor gamma (Homo sapiens), sequence (P37231 whole entry, looked up, the tested form may be a part): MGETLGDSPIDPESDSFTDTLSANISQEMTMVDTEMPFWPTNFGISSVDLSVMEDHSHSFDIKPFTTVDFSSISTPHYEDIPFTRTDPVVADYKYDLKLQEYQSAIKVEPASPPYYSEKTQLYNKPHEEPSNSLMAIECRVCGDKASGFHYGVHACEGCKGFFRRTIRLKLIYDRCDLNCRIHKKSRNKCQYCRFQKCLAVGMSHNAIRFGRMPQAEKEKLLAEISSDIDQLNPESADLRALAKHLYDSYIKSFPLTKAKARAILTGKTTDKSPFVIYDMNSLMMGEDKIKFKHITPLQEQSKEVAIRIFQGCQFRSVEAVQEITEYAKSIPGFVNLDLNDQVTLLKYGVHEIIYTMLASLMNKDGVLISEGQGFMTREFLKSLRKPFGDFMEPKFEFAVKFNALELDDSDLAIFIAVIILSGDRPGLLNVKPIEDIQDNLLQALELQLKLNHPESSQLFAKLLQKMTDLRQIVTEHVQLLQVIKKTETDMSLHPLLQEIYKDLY
# human Dopamine Transporter (DAT), SLC6A3 (gene 6531), sequence (Q01959 whole entry, looked up): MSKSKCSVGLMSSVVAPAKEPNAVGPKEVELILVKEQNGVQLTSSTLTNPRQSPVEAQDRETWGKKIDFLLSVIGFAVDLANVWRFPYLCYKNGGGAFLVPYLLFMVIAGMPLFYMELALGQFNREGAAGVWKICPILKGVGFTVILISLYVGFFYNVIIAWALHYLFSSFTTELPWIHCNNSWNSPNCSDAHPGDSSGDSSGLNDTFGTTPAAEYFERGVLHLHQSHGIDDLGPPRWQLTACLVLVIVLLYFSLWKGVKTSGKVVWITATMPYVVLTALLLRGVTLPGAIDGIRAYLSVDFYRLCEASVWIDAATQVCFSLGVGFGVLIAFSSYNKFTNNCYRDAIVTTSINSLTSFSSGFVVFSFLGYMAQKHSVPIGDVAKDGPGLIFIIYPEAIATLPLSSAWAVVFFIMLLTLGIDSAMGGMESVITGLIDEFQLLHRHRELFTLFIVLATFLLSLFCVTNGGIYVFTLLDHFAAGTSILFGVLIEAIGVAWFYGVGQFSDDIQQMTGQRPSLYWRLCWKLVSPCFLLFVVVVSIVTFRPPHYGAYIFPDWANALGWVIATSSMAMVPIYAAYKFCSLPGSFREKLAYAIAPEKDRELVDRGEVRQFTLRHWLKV
# Bile acid receptor (Homo sapiens), sequence (Q96RI1 whole entry, looked up, the tested form may be a part): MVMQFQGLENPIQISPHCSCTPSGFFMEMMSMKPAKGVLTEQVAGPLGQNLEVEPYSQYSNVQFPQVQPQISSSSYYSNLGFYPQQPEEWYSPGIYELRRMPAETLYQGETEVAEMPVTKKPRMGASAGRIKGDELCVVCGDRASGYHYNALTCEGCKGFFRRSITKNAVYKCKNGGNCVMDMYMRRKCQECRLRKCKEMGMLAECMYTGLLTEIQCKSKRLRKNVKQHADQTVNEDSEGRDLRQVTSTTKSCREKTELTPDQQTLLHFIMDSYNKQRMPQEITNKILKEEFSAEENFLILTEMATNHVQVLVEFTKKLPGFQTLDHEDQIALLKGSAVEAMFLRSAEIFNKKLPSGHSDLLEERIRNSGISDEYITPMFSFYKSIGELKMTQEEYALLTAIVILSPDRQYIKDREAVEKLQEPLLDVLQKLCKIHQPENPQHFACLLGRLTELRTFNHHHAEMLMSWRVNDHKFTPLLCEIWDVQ
# mouse Estrogen Receptor alpha (Era), Esr1 (gene 13982), sequence (P19785 whole entry, looked up): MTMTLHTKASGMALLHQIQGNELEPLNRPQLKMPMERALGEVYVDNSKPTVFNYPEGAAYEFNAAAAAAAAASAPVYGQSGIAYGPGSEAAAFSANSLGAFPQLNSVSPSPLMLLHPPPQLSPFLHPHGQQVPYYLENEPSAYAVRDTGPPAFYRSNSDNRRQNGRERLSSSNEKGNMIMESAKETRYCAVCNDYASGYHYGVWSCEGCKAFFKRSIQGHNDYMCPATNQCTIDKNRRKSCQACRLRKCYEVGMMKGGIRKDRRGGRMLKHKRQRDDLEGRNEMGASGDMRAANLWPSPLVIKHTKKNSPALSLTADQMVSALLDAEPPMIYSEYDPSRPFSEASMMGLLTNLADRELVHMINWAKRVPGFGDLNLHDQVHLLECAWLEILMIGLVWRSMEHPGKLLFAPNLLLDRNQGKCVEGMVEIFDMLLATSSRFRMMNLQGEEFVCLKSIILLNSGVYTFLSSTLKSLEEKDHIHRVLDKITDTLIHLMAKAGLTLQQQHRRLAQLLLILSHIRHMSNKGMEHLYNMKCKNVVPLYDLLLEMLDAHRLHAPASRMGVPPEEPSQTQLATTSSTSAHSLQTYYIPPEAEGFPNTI
# Estrogen receptor beta (Homo sapiens), sequence (Q92731 whole entry, looked up, the tested form may be a part): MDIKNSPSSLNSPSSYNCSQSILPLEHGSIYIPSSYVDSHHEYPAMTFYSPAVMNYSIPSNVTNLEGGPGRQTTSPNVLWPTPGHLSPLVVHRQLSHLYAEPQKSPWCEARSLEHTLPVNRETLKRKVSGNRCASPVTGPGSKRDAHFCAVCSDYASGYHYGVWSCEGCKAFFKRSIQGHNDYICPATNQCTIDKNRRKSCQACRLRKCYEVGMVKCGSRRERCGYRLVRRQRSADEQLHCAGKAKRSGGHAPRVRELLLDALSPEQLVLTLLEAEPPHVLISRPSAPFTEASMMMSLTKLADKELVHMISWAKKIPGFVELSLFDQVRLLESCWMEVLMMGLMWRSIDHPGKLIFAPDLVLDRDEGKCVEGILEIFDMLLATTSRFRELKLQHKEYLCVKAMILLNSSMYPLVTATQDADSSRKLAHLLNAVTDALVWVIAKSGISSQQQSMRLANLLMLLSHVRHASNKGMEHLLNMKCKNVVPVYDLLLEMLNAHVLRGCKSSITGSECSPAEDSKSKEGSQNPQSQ
# human Norepinephrine Transporter (NET), SLC6A2 (gene 6530), sequence (P23975 whole entry, looked up): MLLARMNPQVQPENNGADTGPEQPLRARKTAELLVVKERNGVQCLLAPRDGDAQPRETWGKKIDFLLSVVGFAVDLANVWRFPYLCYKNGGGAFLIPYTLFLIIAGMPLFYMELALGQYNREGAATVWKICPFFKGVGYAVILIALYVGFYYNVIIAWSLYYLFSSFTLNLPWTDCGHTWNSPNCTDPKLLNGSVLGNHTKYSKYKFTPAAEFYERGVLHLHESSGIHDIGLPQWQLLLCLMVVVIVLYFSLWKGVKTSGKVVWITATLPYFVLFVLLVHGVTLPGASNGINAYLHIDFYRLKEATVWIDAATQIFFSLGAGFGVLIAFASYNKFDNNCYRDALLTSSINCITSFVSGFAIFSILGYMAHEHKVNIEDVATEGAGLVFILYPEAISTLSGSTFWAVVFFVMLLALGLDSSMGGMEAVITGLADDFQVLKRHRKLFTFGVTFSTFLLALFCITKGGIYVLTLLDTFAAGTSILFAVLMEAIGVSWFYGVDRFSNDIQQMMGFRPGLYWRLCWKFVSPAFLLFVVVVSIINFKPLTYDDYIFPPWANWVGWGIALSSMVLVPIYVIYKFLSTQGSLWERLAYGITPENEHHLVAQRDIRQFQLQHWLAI
# Nuclear receptor subfamily 1 group I member 2 (Homo sapiens), sequence (O75469 whole entry, looked up): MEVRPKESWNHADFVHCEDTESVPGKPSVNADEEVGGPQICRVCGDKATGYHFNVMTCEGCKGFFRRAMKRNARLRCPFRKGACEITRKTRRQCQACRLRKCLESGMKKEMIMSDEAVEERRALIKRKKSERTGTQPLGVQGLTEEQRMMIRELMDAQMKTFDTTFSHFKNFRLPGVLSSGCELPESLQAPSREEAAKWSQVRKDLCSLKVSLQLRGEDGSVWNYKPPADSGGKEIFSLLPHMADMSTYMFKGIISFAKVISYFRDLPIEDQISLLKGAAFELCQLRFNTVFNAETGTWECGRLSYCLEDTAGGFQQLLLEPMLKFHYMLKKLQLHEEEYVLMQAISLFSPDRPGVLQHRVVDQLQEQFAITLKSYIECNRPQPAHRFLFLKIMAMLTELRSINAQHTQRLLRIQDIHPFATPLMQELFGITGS
# rat Serotonin Transporter (SERT), Slc6a4 (gene 25553), sequence (P31652 whole entry, looked up): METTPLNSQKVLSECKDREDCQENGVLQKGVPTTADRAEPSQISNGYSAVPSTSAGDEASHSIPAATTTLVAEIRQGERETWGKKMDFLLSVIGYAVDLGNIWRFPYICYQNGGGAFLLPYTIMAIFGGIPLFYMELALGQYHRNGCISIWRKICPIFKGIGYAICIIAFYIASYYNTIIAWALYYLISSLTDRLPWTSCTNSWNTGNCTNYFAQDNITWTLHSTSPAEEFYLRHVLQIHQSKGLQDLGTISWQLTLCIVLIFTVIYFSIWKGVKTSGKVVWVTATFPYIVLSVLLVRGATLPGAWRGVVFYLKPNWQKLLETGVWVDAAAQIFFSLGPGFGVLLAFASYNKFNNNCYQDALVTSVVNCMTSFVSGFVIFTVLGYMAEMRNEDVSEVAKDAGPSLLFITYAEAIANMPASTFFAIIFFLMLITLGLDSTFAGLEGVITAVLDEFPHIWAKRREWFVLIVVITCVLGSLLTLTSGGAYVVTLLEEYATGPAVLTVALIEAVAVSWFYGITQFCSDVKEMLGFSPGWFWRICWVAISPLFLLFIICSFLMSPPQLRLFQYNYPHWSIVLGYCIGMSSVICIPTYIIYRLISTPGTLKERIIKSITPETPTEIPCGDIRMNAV
smiles,measurement,setting,value
O=C(OCCOCCOCCOC(=O)c1ccccc1)c1ccccc1,outcome,[1],inactive
same,outcome,[2],inactive
same,outcome,[3],inactive
same,outcome,[4],inactive
same,outcome,[5],inactive
same,outcome,[6],inactive
CCN(Cc1cccc(S(=O)(=O)O)c1)c1ccc(C(=C2C=CC(=[N+](CC)Cc3cccc(S(=O)(=O)O)c3)C=C2)c2ccc(O)cc2S(=O)(=O)[O-])cc1,AC50,[1],2.41 µM (active)
same,AC50,[7],8.78 µM (active)
same,outcome,[2],inactive
same,outcome,[3],inactive
same,outcome,[4],inactive
same,outcome,[8],inactive
same,outcome,[9],inactive
same,outcome,[6],inactive
Cc1ccc(S(=O)(=O)NCl)cc1,outcome,[1],inactive
same,outcome,[2],inactive
same,outcome,[3],inactive
same,outcome,[4],inactive
same,outcome,[8],inactive
same,outcome,[9],inactive
same,outcome,[6],inactive
CCCCCCCCCCCCCCCC[N+](C)(C)Cc1ccccc1,AC50,[10],1.23 µM (active)
same,AC50,[11],17.3 µM (active)
same,AC50,[12],1.89 µM (active)
same,outcome,[13],inactive
same,AC50,[14],2.45 µM (active)
CCCCOc1ccc(N)cc1,AC50,[2],25.2 µM (active)
same,outcome,[3],inactive
same,outcome,[4],inactive
same,outcome,[5],inactive
same,outcome,[8],inactive
same,outcome,[9],inactive
same,outcome,[6],inactive
Cc1cccc(N(C)C)c1,outcome,[13],inactive
same,outcome,[15],inactive
same,outcome,[16],inactive
same,outcome,[17],inactive
CCCCNc1ccccc1,outcome,[12],inactive
CCN(CC)c1ccc2c(C)cc(=O)oc2c1,AC50,[11],13.6 µM (active)
same,AC50,[12],20.2 µM (active)
same,AC50,[14],25 µM (active)
CN(C)Cc1ccccc1O,outcome,[2],inactive
same,outcome,[3],inactive
same,outcome,[4],inactive
same,outcome,[8],inactive
same,outcome,[6],inactive
C(=C(c1ccccc1)c1ccccc1)c1ccccc1,AC50,[18],8.44 µM (active)
same,AC50,[2],1.59 µM (active)
same,AC50,[3],1.61 µM (active)
same,AC50,[4],1.52 µM (active)
same,AC50,[5],73.5 µM (active)
same,AC50,[8],81.3 µM (active)
same,outcome,[9],inactive
same,outcome,[6],inactive
CC(Cc1ccc(O)c(O)c1)C(C)Cc1ccc(O)c(O)c1 (stereo unspecified),AC50,[1],5.16 µM (active)
same,AC50,[7],4.91 µM (active)
same,AC50,[18],1.82 µM (active)
same,AC50,[2],11.9 µM (active)
same,AC50,[3],11.9 µM (active)
same,AC50,[4],1.47 µM (active)
same,outcome,[8],inactive
same,outcome,[6],inactive
same,AC50,[15],79.6 µM (active)
same,outcome,[16],inactive
same,AC50,[17],4.19 µM (active)
C#C[C@]1(O)CC[C@H]2[C@@H]3CCc4cc(OC)ccc4[C@H]3CC[C@@]21C,AC50,[13],19 µM (active)
same,AC50,[14],3.99 µM (active)
same,outcome,[18],inactive
same,AC50,[3],0.0277 µM (active)
same,AC50,[4],0.0294 µM (active)
same,AC50,[5],60.4 µM (active)
same,AC50,[8],78.8 µM (active)
same,outcome,[9],inactive
same,outcome,[6],inactive
same,outcome,[15],inactive
same,outcome,[16],inactive
same,AC50,[17],7.82 µM (active)
CCCCCCOC(=O)c1ccccc1O,outcome,[1],inactive
same,outcome,[2],inactive
same,outcome,[3],inactive
same,outcome,[4],inactive
same,outcome,[5],inactive
same,outcome,[8],inactive
same,outcome,[6],inactive
Cc1cc(C)cc(O)c1,outcome,[2],inactive
same,outcome,[3],inactive
same,outcome,[4],inactive
same,outcome,[8],inactive
same,outcome,[9],inactive
same,outcome,[6],inactive
Nc1ccc(Oc2cccc(Oc3ccc(N)cc3)c2)cc1,AC50,[11],3.46 µM (active)
same,AC50,[12],1.02 µM (active)
same,outcome,[14],inactive
same,outcome,[15],inactive
same,outcome,[16],inactive
same,AC50,[17],2.87 µM (active)
